Source: PMC4336329 (PLoS ONE, 2015)
Among all 310,000 compounds or so, about 2,200 (0.71%) showed an effect of 50% or more. Effects have a minus sign here. For the sample, strong results were picked, then their nearest neighbours and some compounds at random.

Biological target: human ether-à-go-go-related gene (hERG) potassium channel (human, UniProt Q12809)
Assay: primary screen, population patch clamp on CHO cells stably expressing hERG; higher = less effect of the substance

Sequence of human ether-à-go-go-related gene (hERG) potassium channel (Q12809 whole entry, looked up): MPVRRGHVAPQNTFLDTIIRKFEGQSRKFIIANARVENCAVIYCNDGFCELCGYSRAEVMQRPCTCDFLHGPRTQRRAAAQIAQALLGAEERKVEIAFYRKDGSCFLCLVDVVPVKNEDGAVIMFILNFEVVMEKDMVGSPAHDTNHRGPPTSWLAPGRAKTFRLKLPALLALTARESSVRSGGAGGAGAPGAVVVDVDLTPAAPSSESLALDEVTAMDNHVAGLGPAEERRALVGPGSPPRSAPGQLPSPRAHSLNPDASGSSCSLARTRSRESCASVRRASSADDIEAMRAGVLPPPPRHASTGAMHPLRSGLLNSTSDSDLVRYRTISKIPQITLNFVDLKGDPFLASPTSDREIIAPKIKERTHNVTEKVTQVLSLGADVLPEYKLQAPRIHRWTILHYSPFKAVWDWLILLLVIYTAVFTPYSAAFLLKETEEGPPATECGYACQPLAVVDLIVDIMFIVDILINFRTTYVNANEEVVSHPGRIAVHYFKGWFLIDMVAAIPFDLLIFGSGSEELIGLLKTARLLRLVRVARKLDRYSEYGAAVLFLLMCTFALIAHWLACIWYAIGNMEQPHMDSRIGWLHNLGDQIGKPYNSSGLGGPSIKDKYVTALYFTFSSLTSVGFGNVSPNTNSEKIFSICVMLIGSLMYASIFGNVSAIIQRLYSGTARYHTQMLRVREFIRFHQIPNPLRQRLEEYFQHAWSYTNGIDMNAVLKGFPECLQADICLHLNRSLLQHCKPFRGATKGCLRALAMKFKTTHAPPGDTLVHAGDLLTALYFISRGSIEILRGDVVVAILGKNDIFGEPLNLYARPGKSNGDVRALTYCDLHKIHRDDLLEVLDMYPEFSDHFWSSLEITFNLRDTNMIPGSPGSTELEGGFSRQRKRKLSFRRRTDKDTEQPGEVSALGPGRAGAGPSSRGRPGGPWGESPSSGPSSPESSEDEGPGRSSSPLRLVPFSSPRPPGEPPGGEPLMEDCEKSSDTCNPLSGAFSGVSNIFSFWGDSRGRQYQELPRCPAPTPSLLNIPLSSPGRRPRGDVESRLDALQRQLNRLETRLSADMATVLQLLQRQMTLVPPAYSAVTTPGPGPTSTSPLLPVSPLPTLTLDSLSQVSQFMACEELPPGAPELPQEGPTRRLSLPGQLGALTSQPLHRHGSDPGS

Compound	hERG current change (%, negative = inhibition) at 1uM
CC(C)(C)c1ccc(/C=N/OCC(=O)NCc2ccc(F)cc2)cc1	11.5%
O=C(Nc1ccnn1C1CCN(CCCc2ccccc2)CC1)c1ccccc1Cl	-87.3%
COc1cccc(C(=O)OCC(=O)NC(C)CCc2ccccc2)c1O (stereo not drawn)	13.8%
O=C(Oc1cccc([N+](=O)[O-])c1)C1CCN(C(=O)c2ccc(F)cc2)CC1	-3.31%
Cc1ccc(CNC(=O)c2nn(C)c(C)c2[N+](=O)[O-])cc1	5.74%
CCOC(=O)C1(CCOc2ccccc2)CCN(Cc2ccc(-n3cccn3)cc2)CC1	-37.8%
COCCOc1ccc(C(F)(F)F)cc1NC(=O)c1ccccc1	-2.95%
O=C(CN1CCCCC1)Nc1cc(Cl)ccc1Cl	-0.089%
C/C(=N/NC(=O)Cc1ccccc1)c1ccc(C)s1	11.5%
CCOC(=O)C1(CCOc2ccccc2)CCN(Cc2cccc(-n3cccn3)c2)CC1	-68.5%
CCOCCN1CCN(c2nnc3n2-c2ccc(Cl)cc2C(c2ccccc2Cl)=NC3)CC1.O=CO	-57.6%
COc1cc(O)c(C(CCN2CCN(c3ccccc3)CC2)c2ccc3c(c2)OCO3)c(OC)c1 (stereo not drawn)	5.8%
O=C(N/C(=C/c1cccc([N+](=O)[O-])c1)C(=O)N1CCOCC1)c1ccc(Br)cc1	-19.6%
COc1ccc(Nc2nc(C)nc3c2nnn3Cc2ccccc2)cc1OC	4.84%
CCNc1nc2nc3ccc(C)cn3c(=O)c2cc1C(=O)NCC1CCCO1 (stereo not drawn)	-31.2%
CCOC(=O)c1c(NC(=S)Nc2ccccc2)sc2c1CCN(C)C2	-62.8%
CN(C)CCNc1nc2sc3c(c2c(=O)n1-c1ccc(F)cc1)CCCCC3	6.73%
Cc1cccc(N(CC(O)CN(C)C)S(=O)(=O)c2ccccc2)c1.Cl (stereo not drawn)	-50.1%
CC(=O)Nc1cccc(NC(=O)CSc2nnc3ccc(-c4cccnc4)nn23)c1	13.1%
O=Cc1c(NCCc2ccc(F)cc2)c2ccccc2[nH]c1=O	4.06%
N#Cc1nc(-c2ccc(Cl)cc2)oc1NCc1ccco1	18.1%
Cn1cnnc1SC(C(=O)Nc1ccc(F)cc1)c1ccccc1 (stereo not drawn)	4.93%
O=C(CN1CCN(C(=O)c2cncn2-c2ccc(F)cc2)CC1)Nc1ccccc1C(F)(F)F	-68.3%
CO/N=C/c1ccc(N2CCN(C(=O)c3cccc(C(F)(F)F)c3)CC2)c([N+](=O)[O-])c1	-2.38%
Cc1csc2nc3cc(C(N)=O)ccc3c(=O)n12	10.2%
CC/C(=N\NC(=O)c1ccc(N2CCCC2=O)cc1)c1ccccc1	10.8%
COc1cc(Cl)nn(-c2ccccc2)c1=O	13.3%

Compound	hERG current change (%, negative = inhibition) at 1uM
COc1cc(NC(=O)[C@H]2CSCN2C(=O)[C@@H]2CCC(=O)N2)cc(OC)c1OC	10.8%
OCCC1CN(Cc2cccc(-c3ccco3)c2)CCN1Cc1ccsc1 (stereo not drawn)	-17.3%
O=C(CSc1nnnn1-c1ccc2c(c1)OCCO2)OC1CCCCC1	6.23%
COc1ccc(CN(C)CC2CCCN(CCc3ccc(Cl)cc3)C2)cc1OC (stereo not drawn)	-78.2%
CC1(C(=O)NCCc2c[nH]c3ccccc23)C=CC2(CCCCC2)N1C(=O)c1ccccc1 (stereo not drawn)	2.59%
CCCn1c2ccccc2c2cnn(CC(=O)NCCN(C)C)c(=O)c21	-12.5%
COc1cc(NS(=O)(=O)c2ccc(NC(=O)/C=C/C(=O)O)cc2)nc(OC)n1	5.24%
O=S(=O)(NC1CCCCCCC1)c1ccc(F)cc1	12.2%
Fc1ccc(N2CCN(Cc3cn[nH]c3-c3ccccc3)CC2)cc1	-27%
CCOCCn1c(=O)c2c(nc3n2CC(C)CN3CCc2ccccc2)n(C)c1=O (stereo not drawn)	-58.9%
COCCNC(=O)c1cccc(OC2CCN(Cc3ccc(C(C)C)cc3)CC2)c1	-11.3%
Cc1ccc(CS(=O)(=O)CCC(=O)NCCC(C)C)cc1	6.06%
Cc1ccc(CN2C3CCCC2CC(NC(=O)c2ccc(C)cc2)C3)cc1 (stereo not drawn)	-77.3%
CNC(=S)NNC(=O)c1cccc(N(C)C)c1	2.36%
Fc1ccc(C[n+]2c(-c3ccccc3)cc(-c3ccccc3)cc2-c2ccccc2)cc1.[O-][Cl+3]([O-])([O-])[O-]	-27.1%
Cc1cc(C)c[n+](CC(=O)c2c(C)cc(C)c([N+](=O)[O-])c2C)c1.[Br-]	-52.7%
COc1cccc(NC(=O)CN(C)C(=O)c2ccc(NC3CC3)c([N+](=O)[O-])c2)c1	-40.8%
CCN1CCN(c2ccc(NC(C)=O)cc2Cl)CC1	10.3%
Cc1cc(OCCN2CC(C)OC(C)C2)ccc1[N+](=O)[O-].O=C(O)C(=O)O (stereo not drawn)	-5.36%
COC(C(=O)Nc1ccc(S(=O)(=O)Nc2c(C)cccc2C)cc1)c1ccccc1 (stereo not drawn)	-69.6%
COc1cccc(N2CCN(CC(=O)C34CC5CC(CC(C5)C3)C4)CC2)c1	14%
CCN1CCN(c2ccc(NC(=O)c3ccc(F)cc3)cc2Cl)CC1	-66.8%
COCCCN(C)C1CCN(C(=O)Nc2ccc(F)cc2)CC1	-2.37%
O=C(COC(=O)COc1ccc(Br)cc1)NCCC1=CCCCC1	1.54%
CCCCCn1c(N)c(C(=O)NCCN2CCOCC2)c2nc3ccccc3nc21	-0.506%
CCCc1[nH]n(-c2nc3ccccc3s2)c(=O)c1C=NCC(C)C	6.14%
OC1(c2ccc(Cl)cc2)CCN(Cc2cn[nH]c2-c2ccc(F)cc2)CC1	-27.2%
